The values below come from PMC11006913.

Positions count from the first letter of the chain named.

What all share (assay): PBM; 200 nM protein, PBS
Holding throughout (settings): dsDNA, one strand shown

The target of test [1] is CRX (Homo sapiens, UniProt O43186 26-111).
The target of test [2] is CRX (Homo sapiens, UniProt O43186 26-111, E42D).
A further test concerns the target PITX2 (Homo sapiens, UniProt Q99697 72-157).
Test [3] addresses CRX (Homo sapiens, UniProt O43186 26-111, R41L).
The target in test [4] is T1, NKX2-6 (Homo sapiens, UniProt A6NCS4 118-204).
T1 sequence: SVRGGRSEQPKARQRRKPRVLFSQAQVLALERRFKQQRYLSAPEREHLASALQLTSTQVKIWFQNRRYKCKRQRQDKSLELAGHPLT

Test [5] has as its target VAX1 (Homo sapiens, UniProt Q5SQQ9 86-172).
In test [6] the target is T2, NKX2-6 (Homo sapiens, UniProt A6NCS4 118-204, F151L).
T2 sequence: T1 sequence with F34L

The target in test [7] is VAX1 (Homo sapiens, UniProt Q5SQQ9 86-172, T142I).
Test [8] addresses VAX1 (Homo sapiens, UniProt Q5SQQ9 86-172, K157R).
Test [9] has as its target ALX1 (Homo sapiens, UniProt Q15699 118-204, L144V).
The target in test [10] is ALX1 (Homo sapiens, UniProt Q15699 118-204, L144R).
The target of test [11] is ALX1 (Homo sapiens, UniProt Q15699 118-204).
Test [12] concerns the target MSX2 (Homo sapiens, UniProt P35548 130-214, R199I).
Test [13] concerns the target MSX2 (Homo sapiens, UniProt P35548 130-214).
The target of test [14] is MSX2 (Homo sapiens, UniProt P35548 130-214, F161Y).
Test [15] concerns the target PROP1 (Homo sapiens, UniProt O75360 56-141).
In test [16] the target is PROP1 (Homo sapiens, UniProt O75360 56-141, R99H).
The target of test [17] is PROP1 (Homo sapiens, UniProt O75360 56-141, F88S).
PROP1 (Homo sapiens, UniProt O75360 56-141, F88S), sequence (O75360 56-141 F88S): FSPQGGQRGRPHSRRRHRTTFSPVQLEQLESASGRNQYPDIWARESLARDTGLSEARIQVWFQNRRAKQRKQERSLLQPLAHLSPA

CRX (Homo sapiens, UniProt O43186 26-111), sequence (O43186 26-111): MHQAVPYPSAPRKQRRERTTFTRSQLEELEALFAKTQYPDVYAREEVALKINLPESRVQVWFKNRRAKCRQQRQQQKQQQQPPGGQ
CRX (Homo sapiens, UniProt O43186 26-111, E42D), sequence (O43186 26-111 E42D): as the sequence (O43186 26-111) above, with E17D counted along it
CRX (Homo sapiens, UniProt O43186 26-111, R41L), sequence (O43186 26-111 R41L): as the sequence (O43186 26-111) above, with R16L counted along it
ALX1 (Homo sapiens, UniProt Q15699 118-204, L144V), sequence (Q15699 118-204 L144V): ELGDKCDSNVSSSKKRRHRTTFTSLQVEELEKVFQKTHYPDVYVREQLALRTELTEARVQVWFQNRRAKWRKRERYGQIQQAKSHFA
ALX1 (Homo sapiens, UniProt Q15699 118-204), sequence (Q15699 118-204): as the sequence (Q15699 118-204 L144V) above, with V27L counted along it
ALX1 (Homo sapiens, UniProt Q15699 118-204, L144R), sequence (Q15699 118-204 L144R): as the sequence (Q15699 118-204 L144V) above, with V27R counted along it
VAX1 (Homo sapiens, UniProt Q5SQQ9 86-172, K157R), sequence (Q5SQQ9 86-172 K157R): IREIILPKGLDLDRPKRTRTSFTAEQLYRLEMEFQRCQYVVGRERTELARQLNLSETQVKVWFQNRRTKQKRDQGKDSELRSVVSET
VAX1 (Homo sapiens, UniProt Q5SQQ9 86-172), sequence (Q5SQQ9 86-172): as the sequence (Q5SQQ9 86-172 K157R) above, with R72K counted along it
PROP1 (Homo sapiens, UniProt O75360 56-141), sequence (O75360 56-141): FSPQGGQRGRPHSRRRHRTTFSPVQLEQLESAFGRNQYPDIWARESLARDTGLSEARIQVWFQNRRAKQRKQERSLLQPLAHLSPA
MSX2 (Homo sapiens, UniProt P35548 130-214), sequence (P35548 130-214): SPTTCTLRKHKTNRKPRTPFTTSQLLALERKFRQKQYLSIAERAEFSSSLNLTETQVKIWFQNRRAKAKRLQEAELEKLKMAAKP
PROP1 (Homo sapiens, UniProt O75360 56-141, R99H), sequence (O75360 56-141 R99H): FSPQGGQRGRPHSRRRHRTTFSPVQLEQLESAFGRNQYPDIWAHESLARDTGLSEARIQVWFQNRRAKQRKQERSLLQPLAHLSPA
MSX2 (Homo sapiens, UniProt P35548 130-214, R199I), sequence (P35548 130-214 R199I): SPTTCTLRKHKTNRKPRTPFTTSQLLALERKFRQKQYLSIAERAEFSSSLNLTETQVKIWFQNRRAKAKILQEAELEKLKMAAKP
MSX2 (Homo sapiens, UniProt P35548 130-214, F161Y), sequence (P35548 130-214 F161Y): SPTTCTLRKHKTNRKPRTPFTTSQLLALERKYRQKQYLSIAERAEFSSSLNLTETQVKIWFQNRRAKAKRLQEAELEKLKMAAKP
VAX1 (Homo sapiens, UniProt Q5SQQ9 86-172, T142I), sequence (Q5SQQ9 86-172 T142I): as the sequence (Q5SQQ9 86-172 K157R) above, with T57I, R72K counted along it

Consider AGGGATTA, for which the binding signal is 13.6 upbm affinity estimate (log intensity, higher = more binding, comparable within an allelic series) in the test with CRX [1]; 13.7 upbm affinity estimate (log intensity, higher = more binding, comparable within an allelic series) with CRX [2]; 13.5 upbm affinity estimate (log intensity, higher = more binding, comparable within an allelic series) with PITX2; 13.7 upbm affinity estimate (log intensity, higher = more binding, comparable within an allelic series) with CRX [3].

Regarding GACAACCA, the binding signal with CRX [1] is 8.34 upbm affinity estimate (log intensity, higher = more binding, comparable within an allelic series); with CRX [2], 8.18 upbm affinity estimate (log intensity, higher = more binding, comparable within an allelic series); in the test with PITX2, 7.92 upbm affinity estimate (log intensity, higher = more binding, comparable within an allelic series); with CRX [3] it was 8.21 upbm affinity estimate (log intensity, higher = more binding, comparable within an allelic series).

For the sequence CGGGATTA, the binding signal with CRX [1] is 13.4 upbm affinity estimate (log intensity, higher = more binding, comparable within an allelic series); with CRX [2], 13.4 upbm affinity estimate (log intensity, higher = more binding, comparable within an allelic series); in the test with PITX2 it was 13.3 upbm affinity estimate (log intensity, higher = more binding, comparable within an allelic series); with CRX [3] it was 13.3 upbm affinity estimate (log intensity, higher = more binding, comparable within an allelic series).

On to CGGCTTAA, for which the binding signal is 12.9 upbm affinity estimate (log intensity, higher = more binding, comparable within an allelic series) in the test with CRX [1]; 12.8 upbm affinity estimate (log intensity, higher = more binding, comparable within an allelic series) in the test with CRX [2]; 12.5 upbm affinity estimate (log intensity, higher = more binding, comparable within an allelic series) with PITX2.

As for AGGATTAC, the binding signal in the test with CRX [1] is 13.1 upbm affinity estimate (log intensity, higher = more binding, comparable within an allelic series); in the test with CRX [2], 13 upbm affinity estimate (log intensity, higher = more binding, comparable within an allelic series); with PITX2 it was 12.9 upbm affinity estimate (log intensity, higher = more binding, comparable within an allelic series); in the test with CRX [3], 13 upbm affinity estimate (log intensity, higher = more binding, comparable within an allelic series).

Take CCGGATTA: the binding signal with CRX [1] was 13.5 upbm affinity estimate (log intensity, higher = more binding, comparable within an allelic series); with CRX [2], 13.6 upbm affinity estimate (log intensity, higher = more binding, comparable within an allelic series); with PITX2, 13.1 upbm affinity estimate (log intensity, higher = more binding, comparable within an allelic series); with CRX [3], 13.5 upbm affinity estimate (log intensity, higher = more binding, comparable within an allelic series).

Consider CCCAGTCC, for which the binding signal in the test with CRX [1] was 8.2 upbm affinity estimate (log intensity, higher = more binding, comparable within an allelic series); with CRX [2] it was 8.28 upbm affinity estimate (log intensity, higher = more binding, comparable within an allelic series); with NKX2-6 [4], 9.59 upbm affinity estimate (log intensity, higher = more binding, comparable within an allelic series); with VAX1 [5] it was 7.25 upbm affinity estimate (log intensity, higher = more binding, comparable within an allelic series); with NKX2-6 [6] it was 9.36 upbm affinity estimate (log intensity, higher = more binding, comparable within an allelic series); in the test with VAX1 [7], 7.27 upbm affinity estimate (log intensity, higher = more binding, comparable within an allelic series). Further, the binding signal with CRX [3] is 8.25 upbm affinity estimate (log intensity, higher = more binding, comparable within an allelic series); with VAX1 [8] it was 7.03 upbm affinity estimate (log intensity, higher = more binding, comparable within an allelic series).

AAATCTGC: the binding signal was 10.8 upbm affinity estimate (log intensity, higher = more binding, comparable within an allelic series) with CRX [1]; 10.6 upbm affinity estimate (log intensity, higher = more binding, comparable within an allelic series) in the test with CRX [2]; 8.09 upbm affinity estimate (log intensity, higher = more binding, comparable within an allelic series) with ALX1 [9]; 8 upbm affinity estimate (log intensity, higher = more binding, comparable within an allelic series) with ALX1 [10]; 10.6 upbm affinity estimate (log intensity, higher = more binding, comparable within an allelic series) with CRX [3]; 8.23 upbm affinity estimate (log intensity, higher = more binding, comparable within an allelic series) in the test with ALX1 [11].

GGGATTAC: the binding signal in the test with CRX [1] was 13.2 upbm affinity estimate (log intensity, higher = more binding, comparable within an allelic series); with CRX [2], 13.2 upbm affinity estimate (log intensity, higher = more binding, comparable within an allelic series); with PITX2, 13.1 upbm affinity estimate (log intensity, higher = more binding, comparable within an allelic series); with CRX [3] it was 13.2 upbm affinity estimate (log intensity, higher = more binding, comparable within an allelic series).

For GCAAGGAC, the binding signal in the test with CRX [1] is 8.57 upbm affinity estimate (log intensity, higher = more binding, comparable within an allelic series); with CRX [2] it was 8.32 upbm affinity estimate (log intensity, higher = more binding, comparable within an allelic series); with ALX1 [9] it was 6.53 upbm affinity estimate (log intensity, higher = more binding, comparable within an allelic series); with ALX1 [10] it was 6.6 upbm affinity estimate (log intensity, higher = more binding, comparable within an allelic series); with CRX [3], 8.3 upbm affinity estimate (log intensity, higher = more binding, comparable within an allelic series); with ALX1 [11] it was 6.36 upbm affinity estimate (log intensity, higher = more binding, comparable within an allelic series).

In the case of GGATTACC, the binding signal in the test with CRX [1] was 13.3 upbm affinity estimate (log intensity, higher = more binding, comparable within an allelic series); in the test with CRX [2], 13.3 upbm affinity estimate (log intensity, higher = more binding, comparable within an allelic series); with PITX2, 13.1 upbm affinity estimate (log intensity, higher = more binding, comparable within an allelic series); in the test with CRX [3] it was 13.3 upbm affinity estimate (log intensity, higher = more binding, comparable within an allelic series).

Regarding CGCGCCAG, the binding signal is 8.61 upbm affinity estimate (log intensity, higher = more binding, comparable within an allelic series) with CRX [1]; 8.52 upbm affinity estimate (log intensity, higher = more binding, comparable within an allelic series) with CRX [2]; 9.5 upbm affinity estimate (log intensity, higher = more binding, comparable within an allelic series) with MSX2 [12]; 9.73 upbm affinity estimate (log intensity, higher = more binding, comparable within an allelic series) with MSX2 [13]; 9.71 upbm affinity estimate (log intensity, higher = more binding, comparable within an allelic series) with MSX2 [14]; 8.44 upbm affinity estimate (log intensity, higher = more binding, comparable within an allelic series) with CRX [3].

CATAATCC: the binding signal was 13.4 upbm affinity estimate (log intensity, higher = more binding, comparable within an allelic series) with CRX [1]; 13.4 upbm affinity estimate (log intensity, higher = more binding, comparable within an allelic series) in the test with CRX [2]; 13.1 upbm affinity estimate (log intensity, higher = more binding, comparable within an allelic series) with PITX2; 8.29 upbm affinity estimate (log intensity, higher = more binding, comparable within an allelic series) in the test with PROP1 [15]; 7.92 upbm affinity estimate (log intensity, higher = more binding, comparable within an allelic series) in the test with PROP1 [16]; 7.15 upbm affinity estimate (log intensity, higher = more binding, comparable within an allelic series) in the test with PROP1 [17]. Besides, the binding signal with CRX [3] was 13.4 upbm affinity estimate (log intensity, higher = more binding, comparable within an allelic series).

GGATTAAC: the binding signal with CRX [1] is 13.6 upbm affinity estimate (log intensity, higher = more binding, comparable within an allelic series); with CRX [2], 13.6 upbm affinity estimate (log intensity, higher = more binding, comparable within an allelic series); in the test with PITX2, 13.3 upbm affinity estimate (log intensity, higher = more binding, comparable within an allelic series); with CRX [3], 13.5 upbm affinity estimate (log intensity, higher = more binding, comparable within an allelic series).
